According to PubChem BioAssay:
Activity calls are given as the source filed them.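 The calls were made as follows, unless noted: active = inhibition above 20% together with a positive visual image hit; inconclusive = visual image hit but inhibition not above 20%; inactive = no visual image hit.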

Test: inhibitors of TNFa-induced NFkB p65 translocation, primary screen, imaging, HUVEC, MLSMR starter and 10KST1 sets (AID 438);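 also: compound added about 3h40 before a 20 min TNFalpha stimulation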;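 as to inhibition: signal is the nuclear over cytoplasmic p65 intensity ratio per well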
Settings: HUVEC TNFa-induced p65 nuclear translocation; cell count: measured here: nuclei count (cytotoxicity indicator), at 2.08 µM; inhibition: at 2 µM, stronger effect = higher value, 0% TNFa-plus-vehicle, 100% no-TNFa wells

Row | SMILES | inhibition | cell count
1 | Cc1cc(C)cc(OCCCC(=O)O)c1 | 9.4% (inactive) | 254
2 | c1ccc2c(c1)C(=Nn1cnnc1)c1ccccc1-2 | -3.4% (inactive) | 606
3 | COc1ccc(C2C(C#N)=C(C)NC3=C2C(=O)CC(C)(C)C3)c(OC)c1 (stereo not given) | -8% (inactive) | 252
4 | CCCN1CCN(CCCNC(=O)Cn2nc(-c3ccc(Cl)cc3)ccc2=O)CC1 | 13.6% (inactive) | 514
5 | CCCN(CCC)c1nc2ccccc2n2c(C)nnc12 | 6.5% (inactive) | 460
6 | COc1ccc(CC(=O)NCc2cccs2)cc1 | -20.6% (inactive) | 568
7 | O=C1c2ccccc2C(O)(Cc2ccccc2)N1Cc1ccco1 (stereo not given) | -2.9% (inactive) | 425
8 | Cc1[nH]c(=O)[nH]c(=O)c1S(=O)(=O)N(C)Cc1ccccc1 | 1.1% (inactive) | 433
9 | COc1cccc(NC(=O)Cc2nnc(SCC(=O)c3ccccc3)n2C)c1 | 9.7% (inactive) | 454
10 | COc1cccc(N2CCN(CC(=O)NCc3cccs3)CC2)c1 | -27.6% (inactive) | 702
11 | CCN(c1cccc(C)c1)S(=O)(=O)c1ccc2[nH]c(=O)c(=O)[nH]c2c1 | 6.2% (inactive) | 415
12 | COc1ccccc1CN(Cc1nc2ccccc2c(=O)[nH]1)C(=O)Nc1ccccc1 | -6.8% (inactive) | 733
13 | Cc1ccccc1-c1nc(CN2CCC(C(=O)NCc3cccnc3)CC2)c(C)o1 | -2.3% (inactive) | 349
14 | CC1(C)NC(=O)N(CNc2cc(Cl)ccc2Cl)C1=O | -17.4% (inactive) | 649
15 | CCS(=O)(=O)c1ccc(S(=O)(=O)CC)s1 | -5.5% (inactive) | 412
16 | O=C(O)C1CCCN1C(=O)Nc1ccc(F)cc1 (stereo not given) | -32.6% (inactive) | 543
17 | COCC(=O)N(Cc1ccc(OC)cc1)Cc1nc2ccccc2c(=O)[nH]1 | 6.5% (inactive) | 351
18 | COc1ccc(OCc2cccc(C(=O)O)c2)cc1 | -1.6% (inactive) | 623
19 | Cc1nc2ccccc2c(=O)n1/N=C/c1ccncc1 | -6.3% (inactive) | 644
20 | C=C(c1cccc2ccccc12)P(=O)(O)O | 11.9% (inactive) | 429

Row | SMILES | inhibition | cell count
21 | COc1ccc(-c2cc3nc4n(c(=O)c3s2)CCC4)cc1 | 3% (inactive) | 433
22 | CCCC(CCC)n1[nH]c(=O)c2c(C)cc(C)nc21 | 3.8% (inactive) | 357
23 | CCOC(=O)CS(=O)(=O)c1nc(-c2ccccc2)cc(C(F)(F)F)n1 | 2.8% (inactive) | 380
24 | Cc1n[nH]c(C)c1S(=O)(=O)N1CCCCCC1 | 1.8% (inactive) | 355
25 | CCN(CCO)C1CC(=O)N(c2ccccc2C)C1=O (stereo not given) | 7.7% (inactive) | 486
26 | Nc1nc2sc3c(c2c(=O)s1)CCCC3 | 0.2% (inactive) | 194
27 | CCOC(=O)c1[nH]c(C)c(C(=O)N(C)C)c1C | -10.9% (inactive) | 684
28 | Cc1cc(C)n(-c2nc3ccccc3c(=O)n2OCCOc2ccccc2)n1 | -9% (inactive) | 533
29 | C/C(NC1CCCC1)=C(/C#N)C(N)=O | -23.5% (inactive) | 396
30 | CCOc1ccc(C(=O)N(Cc2ccc(N(C)C)cc2)C2CCS(=O)(=O)C2)cc1 (stereo not given) | -12.2% (inactive) | 249
31 | Cc1ccc(NC(=O)Cn2cccc2)cc1Cl | -12.9% (inactive) | 655
32 | NC(=O)c1sc2nc(N3CCCCC3)c3c(c2c1N)CCCC3 | 8.4% (inactive) | 369
33 | O=C(Nc1nc(-c2ccc(S(=O)(=O)N3CCCCCC3)cc2)cs1)c1cccs1 | 15% (inactive) | 368
34 | Cc1ccc2ncnc(NCCCN3CCOCC3)c2c1 | -0.6% (inactive) | 339
35 | CCOC(=O)c1cc2c(=O)n3cccc(C)c3nc2n(Cc2ccco2)c1=NC(=O)c1cccnc1 | -1.1% (inactive) | 791
36 | O=S(=O)(c1ccc2c(c1)OCCO2)N(Cc1ccc(F)cc1)Cc1nnc(-c2cccs2)o1 | -21.4% (inactive) | 383
37 | COc1ccccc1-n1c(SCC(N)=O)nnc1-c1ccccc1 | 19.3% (inactive) | 737
38 | CCCNC(=O)c1c(N)n(-c2cc(OC)cc(OC)c2)c2nc3ccccc3nc12 | -7% (inactive) | 587
39 | COc1cc(C2c3c(oc4c(C)cc(C)cc4c3=O)C(=O)N2Cc2cccnc2)cc(OC)c1OC (stereo not given) | 0.3% (inactive) | 632
40 | O=C(c1cc(-c2ccco2)nn1-c1cccc(Cl)c1)N1CCCCC1 | -4.7% (inactive) | 502

Test: inhibitors of mutant huntingtin aggregation, primary screen, imaging, exon1htt(103Q)mCFP cells, high-content imaging (AID 483;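 active = visual image review flags a hit and inhibition of aggregation exceeds 20%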;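 also: compound exposure lasted 3 days before fixation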;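 as to nuclei count: percent of the per-plate median nuclei count of sample wells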)
Settings: exon1htt(103Q)mCFP cell line, aggregate imaging, at 2 µM; inhibition of aggregation: stronger effect = higher value; nuclei count: measured here: cell count, toxicity

Row | SMILES | nuclei count [%] | inhibition of aggregation
41 | Cc1cc(C)cc(OCCCC(=O)O)c1 | 118 | 12.3% (inactive)
42 | c1ccc2c(c1)C(=Nn1cnnc1)c1ccccc1-2 | 101 | 15.7% (inactive)
43 | COc1ccc(C2C(C#N)=C(C)NC3=C2C(=O)CC(C)(C)C3)c(OC)c1 (stereo not given) | 70.9 | 19.6% (inactive)
44 | CCCN1CCN(CCCNC(=O)Cn2nc(-c3ccc(Cl)cc3)ccc2=O)CC1 | 106 | 0.1% (inactive)
45 | CCCN(CCC)c1nc2ccccc2n2c(C)nnc12 | 76.7 | -1.5% (inactive)
46 | COc1ccc(CC(=O)NCc2cccs2)cc1 | 103 | -32.4% (inactive)
47 | O=C1c2ccccc2C(O)(Cc2ccccc2)N1Cc1ccco1 (stereo not given) | 96.8 | -10.1% (inactive)
48 | Cc1[nH]c(=O)[nH]c(=O)c1S(=O)(=O)N(C)Cc1ccccc1 | 110 | -2.7% (inactive)
49 | COc1cccc(NC(=O)Cc2nnc(SCC(=O)c3ccccc3)n2C)c1 | 88.6 | -12.5% (inactive)
50 | COc1cccc(N2CCN(CC(=O)NCc3cccs3)CC2)c1 | 100 | 20.4% (inactive)
51 | CCN(c1cccc(C)c1)S(=O)(=O)c1ccc2[nH]c(=O)c(=O)[nH]c2c1 | 93.5 | 7.1% (inactive)
52 | COc1ccccc1CN(Cc1nc2ccccc2c(=O)[nH]1)C(=O)Nc1ccccc1 | 87.7 | 16.9% (inactive)
53 | Cc1ccccc1-c1nc(CN2CCC(C(=O)NCc3cccnc3)CC2)c(C)o1 | 103 | -3.7% (inactive)
54 | CC1(C)NC(=O)N(CNc2cc(Cl)ccc2Cl)C1=O | 105 | -1.9% (inactive)
55 | CCS(=O)(=O)c1ccc(S(=O)(=O)CC)s1 | 61.1 | 25.8% (inactive)
56 | O=C(O)C1CCCN1C(=O)Nc1ccc(F)cc1 (stereo not given) | 91.3 | 13.6% (inactive)
57 | COCC(=O)N(Cc1ccc(OC)cc1)Cc1nc2ccccc2c(=O)[nH]1 | 91.9 | -0.1% (inactive)
58 | COc1ccc(OCc2cccc(C(=O)O)c2)cc1 | 55.9 | -9.3% (inactive)
59 | Cc1nc2ccccc2c(=O)n1/N=C/c1ccncc1 | 109 | -10.1% (inactive)
60 | C=C(c1cccc2ccccc12)P(=O)(O)O | 92.8 | 18.4% (inactive)

Row | SMILES | nuclei count [%] | inhibition of aggregation
61 | COc1ccc(-c2cc3nc4n(c(=O)c3s2)CCC4)cc1 | 88.6 | 4.8% (inactive)
62 | CCCC(CCC)n1[nH]c(=O)c2c(C)cc(C)nc21 | 105 | 7.5% (inactive)
63 | CCOC(=O)CS(=O)(=O)c1nc(-c2ccccc2)cc(C(F)(F)F)n1 | 102 | -12.2% (inactive)
64 | Cc1n[nH]c(C)c1S(=O)(=O)N1CCCCCC1 | 99.2 | -0.3% (inactive)
65 | CCN(CCO)C1CC(=O)N(c2ccccc2C)C1=O (stereo not given) | 104 | 12.4% (inactive)
66 | Nc1nc2sc3c(c2c(=O)s1)CCCC3 | 55.3 | -15.1% (inactive)
67 | CCOC(=O)c1[nH]c(C)c(C(=O)N(C)C)c1C | 111 | 14.5% (inactive)
68 | Cc1cc(C)n(-c2nc3ccccc3c(=O)n2OCCOc2ccccc2)n1 | 107 | -7.8% (inactive)
69 | C/C(NC1CCCC1)=C(/C#N)C(N)=O | 108 | -0.6% (inactive)
70 | CCOc1ccc(C(=O)N(Cc2ccc(N(C)C)cc2)C2CCS(=O)(=O)C2)cc1 (stereo not given) | 75 | 2.5% (inactive)
71 | Cc1ccc(NC(=O)Cn2cccc2)cc1Cl | 115 | 7% (inactive)
72 | NC(=O)c1sc2nc(N3CCCCC3)c3c(c2c1N)CCCC3 | 118 | -12.2% (inactive)
73 | O=C(Nc1nc(-c2ccc(S(=O)(=O)N3CCCCCC3)cc2)cs1)c1cccs1 | 115 | -6.4% (inactive)
74 | Cc1ccc2ncnc(NCCCN3CCOCC3)c2c1 | 101 | 4.8% (inactive)
75 | CCOC(=O)c1cc2c(=O)n3cccc(C)c3nc2n(Cc2ccco2)c1=NC(=O)c1cccnc1 | 108 | 1.7% (inactive)
76 | O=S(=O)(c1ccc2c(c1)OCCO2)N(Cc1ccc(F)cc1)Cc1nnc(-c2cccs2)o1 | 106 | -14.7% (inactive)
77 | COc1ccccc1-n1c(SCC(N)=O)nnc1-c1ccccc1 | 106 | -24.2% (inactive)
78 | CCCNC(=O)c1c(N)n(-c2cc(OC)cc(OC)c2)c2nc3ccccc3nc12 | 93.7 | 3% (inactive)
79 | COc1cc(C2c3c(oc4c(C)cc(C)cc4c3=O)C(=O)N2Cc2cccnc2)cc(OC)c1OC (stereo not given) | 106 | 7.3% (inactive)
80 | O=C(c1cc(-c2ccco2)nn1-c1cccc(Cl)c1)N1CCCCC1 | 91 | -5.1% (inactive)
